Here are results for 40 compounds from PubChem BioAssay (NCATS).

Molecules are shown by their SMILES. Results filed as inconclusive are left out. A number with no mark means an inactive call. Calls of active or inactive are those of the source. The call rests on the fitted dose curve; in most records, active means well fitted inhibition curve with a large enough effect; inconclusive means small, poorly fitted or top-dose-only effect; inactive means no such curve, though single readings can be large or run the other way.
Potency means the concentration at half of the fitted maximal effect.

The nature of the experiment: qHTS Screen of the MIPE 4.0 Collection Against Ewings Sarcoma (TC71) (AID 1259253). Further: nearly all actives have a fitted effect of over 40% in size.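 On viability (% of DMSO): 100% = DMSO-treated cells and 0% = medium-only wells without cells.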 Particulars: TC71 Ewing sarcoma viability, CellTiter-Glo, 48 h; series mostly up to 45.8 µM; viability (% of DMSO): at the top concentration. An excerpt:
There is a large unmet medical need for treatments for Ewing sarcoma, a pediatric sarcoma. We sought to identify compounds that inhibited Ewing sarcoma cells in vitro with the goal to then test promising drugs in two drug combinations in vitro to look for synergistic drug combinations. Promising combinations would then proceed to additional validation, including in vivo testing.
Using the NCATS developed oncology compound library called the Mechanism of Interrogation Plate (MIPE), four Ewing sarcoma cell lines were evaluated (TC32, TC71, RDES, EW8). Compounds, in a 12-point titration series, were incubated with cells for 48 hours and the read out was cell viability (CellTiter-Glo from Promega). These initial experiments were used to select appropriate concentrations of each single agent for subsequent two-drug matrix combinations such that the concentrations in the matrices would span both activity and non-activity.
Cells, in the log phase of growth, were seeded in 5 uL of RPMI plus 5% FBS, […] L-glutamine, 100 U/ml penicillin and 100 ug/ml streptomycin into 1536-well solid-bottom white tissue culture treated Greiner Bio One Plates (789173-F) using a MultiDrop Combi (Thermofisher Scientific) dispenser and a small sterile cassette. One column was media alone to be used as a :"no cells" control. The plates were then covered with sterilized stainless steel gasketed lids from Kalypsys. After allowing cells to attach for 4 hours, 23 nL of test compound or control (negative control DMSO and positive control 9.2 uM Bortezomib-final) were added from a 1536-well polypropylene compound source plate to each well using a 1536 head pin tool from Kalypsys. Cells were then incubated for 48 hours at 37C, 95% relative humidity and 5% CO2. After 48 hours, plates were removed from the incubator and 3 uL of CellTiter-Glo (Promega) was added using an Aurora Flying Reagent Dispenser Bioraptor. Plates were incubated at room temperature for 10 minutes prior to reading the luminescence on the Viewlux (PerkinElmer). The relative luciferase units are used to calculate the percent activity using the activity of DMSO in the cells and no cells columns for normalization of no inhibition and full inhibition respectively.
Background: In qHTS, concentration-response curves come from the screen itself.
As for `CC1=C(O)C(=O)C=C2C1=CC=C1[C@@]2(C)CC[C@@]2(C)[C@@H]3C[C@](C)(C(=O)O)CC[C@]3(C)CC[C@]12C`, the Potency was 1180 nM (active).

Consider `CCc1c(C(=O)C(N)=O)c2c(OCC(=O)O)cccc2n1Cc1ccccc1`, for which the Potency is 20900 nM (active). For `CC(=O)Nc1ccc(OC[C@](C)(O)C(=O)Nc2ccc([N+](=O)[O-])c(C(F)(F)F)c2)cc1`, the “viability (% of DMSO)” value is 95.6%. The same measure, in the same setting: for `CCN(CC)C(=O)c1ccc(C2=CC3(CCNCC3)Oc3cccc(O)c32)cc1` the value was 112%. Consider `Clc1ccccc1C(c1ccccc1)(c1ccccc1)n1cccn1`, for which the Potency is 1050 nM (active). Consider `CCOC(=O)c1c(C(C#N)=CN)c2ccc(Cl)c(Cl)c2n1C`, for which the “viability (% of DMSO)” value was 123%.

`CC(C)(C)[C@]1(O)C[C@@H]2OC(=O)C[C@@]23C(=O)O[C@@H]2OC(=O)[C@H](O)C213` (stereo not given in full): the Potency is 20900 nM (active). As to `Cc1c(N)nc([C@H](CC(N)=O)NC[C@@H](N)C(N)=O)nc1C(=O)N[C@H](C(=O)N[C@@H](C)[C@H](O)[C@@H](C)C(=O)N[C@@H](C(=O)NCCc1nc(-c2nc(C(=O)NCCC[S+](C)C)cs2)cs1)[C@@H](C)O)C(O[C@H]1O[C@H](CO)[C@H](O)[C@@H](O)[C@@H]1O[C@H]1O[C@H](CO)[C@@H](O)[C@H](OC(N)=O)[C@H]1O)c1cnc[nH]1` (stereo not given in full), the Potency is 526 nM (active). Still for that read-out and setting: for `C[C@@H]1O[C@@H](O[C@@H]2C=C3CC[C@@H]4[C@@H](CC[C@]5(C)[C@H](c6ccc(=O)oc6)CC[C@@]45O)[C@@]3(C)CC2)[C@H](O)[C@H](O)[C@H]1O` the value was 18.7 nM (active).

Regarding `COc1cccc2c1[C@]13CCN(CC4CC4)[C@H](C2)[C@]1(OC)CCC(=O)C3`, the “viability (% of DMSO)” value is 124%. On the same count and under the same terms, the figure for `C[C@]12CC[C@H]3[C@@H](CCC4=CC(=O)CC[C@@]43C)[C@H]1CC[C@H]2OC(=O)CCC1CCCC1` is 118%. Turning to `CC(O)=C(C#N)C(=O)Nc1cc(Br)ccc1Br`, the Potency was 23500 nM (active). For the compound `C[C@H]1CCCC=CC2C[C@H](O)C[C@@H]2[C@H](O)C=CC(=O)O1` (stereo not given in full), the “viability (% of DMSO)” value is 3.6%. `C=C[C@@H]1CN2CCC1C[C@@H]2[C@@H](O)c1ccnc2ccccc12` (stereo not given in full): the Potency is 18700 nM (active). As to `Cc1nc(-c2ccc(-c3ccc(C(=O)N4CCc5cc6c(cc54)C4(CCN(C)CC4)CO6)cc3)c(C)c2)no1`, the “viability (% of DMSO)” value was 132%. For the compound `C[C@@]12OC(=O)[C@]1([C@@H](O)[C@@H]1C=CCCC1)NC(=O)[C@H]2CCCl`, the Potency is 29.6 nM (active).

For the compound `CC[C@@H]1[C@@H](C)O[C@@](O)([C@@H](C)[C@H](O)[C@H](C)[C@H]2OC(=O)C=CC=C[C@@H](C)[C@@H]([C@@H](C)[C@@H](O)[C@H](C)[C@@]3(O)C[C@H](O[C@H]4C[C@H](O)[C@H](O)[C@H](C)O4)[C@H](CC)[C@@H](C)O3)OC(=O)C=CC=C[C@@H]2C)C[C@H]1O[C@H]1C[C@H](O)[C@H](O)[C@H](C)O1`, the Potency was 590 nM (active).

Turning to `CC(=O)O[C@@]12CO[C@H]1C[C@H](O)[C@@]1(C)C(=O)[C@H](O)C3=C(C)[C@@H](O)C[C@@](O)([C@@H](OC(=O)c4ccccc4)[C@@H]21)C3(C)C`, the Potency was 23500 nM (active).

On to `CC[C@H]1C=CC=CC[C@@H](C)[C@H](O)[C@@](C)(O)C(=O)[C@@H](C)[C@H](O)[C@@H](C)C(=O)[C@@H](C)[C@H](O)[C@@H](C)C=CC(=O)O[C@@H]2[C@@H](C)[C@H](CC1)O[C@]1(CC[C@H](C)[C@H](C[C@@H](C)O)O1)[C@H]2C`, for which the Potency was 11.8 nM (active). Still for that read-out and setting: the figure for `C=C[C@@H]1CN2CCC1C[C@H]2[C@H](O)c1ccnc2ccccc12` (stereo not given in full) is 20900 nM (active); for `CCN1CCN(C(=O)Cc2ccc(Nc3ncc(F)c(Nc4ccc(C(=O)Nc5ccccc5Cl)cc4)n3)cc2)CC1` it is 5900 nM (active). As for `CC1=NN=C(c2ccc(N)cc2)c2cc3c(cc2C1)OCO3`, the “viability (% of DMSO)” value was 126%.

For the compound `CO[C@H]1CCC(O[C@H]2C[C@H]([C@]3(C)CC[C@]4(C[C@H](O)[C@@H](C)[C@@H]([C@@H](C)C=C(C)C(=O)[C@H](C)C[C@H](C)C(=O)O)O4)O3)O[C@]3(O[C@@H]([C@H]4O[C@@](O)(CO)[C@H](C)C[C@H]4C)C[C@H]3C)[C@H]2C)O[C@H]1C` (stereo not given in full), the Potency is 332 nM (active). Still for that read-out and setting: for `CC(C)(O)C=CC(=O)[C@](C)(O)[C@H]1[C@H](O)C[C@]2(C)[C@@H]3CC=C4[C@@H](C=C(O)C(=O)C4(C)C)[C@]3(C)C(=O)C[C@@]12C` the value was 209 nM (active).

For the compound `CC(=O)OCC1=C(C(=O)O)N2C(=O)[C@@H](N)[C@@H]2SC1`, the “viability (% of DMSO)” value is 127%.

Consider `COc1cc([C@@H]2c3cc4c(cc3[C@@H](O)C3COC(=O)C32)OCO4)cc(OC)c1O` (stereo not given in full), for which the Potency is 41.8 nM (active). Still for that read-out and setting: for `CC=C(C)C(=O)O[C@H]1C(C)=C2[C@@H]3OC(=O)[C@@](C)(O)[C@@]3(O)[C@@H](OC(=O)CCC)C[C@](C)(OC(C)=O)[C@@H]2[C@@H]1OC(=O)CCCCCCC` the value was 52.6 nM (active); for `CN1CCN(c2ccc([N+](=O)[O-])c3no[n+]([O-])c23)CC1`, 23500 nM (active).

For the compound `COc1cc2cc(c1Cl)N(C)C(=O)C[C@H](OC(=O)C(C)C)[C@]1(C)O[C@H]1[C@H](C)[C@@H]1C[C@@](O)(NC(=O)O1)[C@H](OC)C=CC=C(C)C2`, the “viability (% of DMSO)” value is 23.9%. Still for that read-out and setting: the figure for `CN(C)[C@@H]1C(=O)C(C(N)=O)=C(O)[C@@]2(O)C(=O)C3=C(O)c4c(O)cccc4[C@@](C)(O)[C@H]3[C@H](O)[C@@H]12` is 126%; for `CCC(=O)OC1CCC2C3CCC4=CC(=O)CC[C@@]4(C)C3CC[C@]12C` (stereo not given in full) it is 122%. As to `Cc1c(C(=O)Nc2cccc(C(F)(F)F)c2)cc(-c2ccccc2)n1CCCN1CCOCC1`, the Potency is 6620 nM (active).

As to `c1ccc(CCCN2CCN(CCOC(c3ccccc3)c3ccccc3)CC2)cc1`, the Potency was 16600 nM (active). Turning to `CN[C@@H]1Cc2cccc3[nH]c(=O)n(c23)C1`, the “viability (% of DMSO)” value was 108%. Still for that read-out and setting: the figure for `CCOP(=O)(OCC)C(C)NC(=O)N(CCCl)N=O` (stereo not given) is 133%. Regarding `CC[C@@]1(O)C(=O)OCc2c1cc1n(c2=O)Cc2cc3ccccc3nc2-1`, the Potency is 9.3 nM (active). Regarding `COc1ccc2c(c1)[C@]13CCCCC1C(C2)N(C)CC3` (stereo not given in full), the “viability (% of DMSO)” value was 112%. For `C=CCON=C(C[C@H]1O[C@@H]2O[C@]3(C)CC[C@@H]4[C@H](C)CC[C@@H]([C@H]1C)[C@@]24OO3)[C@H]1O[C@@H]2O[C@]3(C)CC[C@H]4[C@H](C)CC[C@@H]([C@@H]1C)[C@@]24OO3`, the Potency is 418 nM (active). In the case of `COC(=O)[C@@H](N)CCCN=C(N)N[N+](=O)[O-]`, the “viability (% of DMSO)” value is 122%. Turning to `Cc1c(C(=O)c2cccc3ccccc23)c2cccc3c2n1[C@H](CN1CCOCC1)CO3`, the Potency is 26400 nM (active).
